DAX1 inh-1 – blocks DAX1 repression of SF-1 activated StAR promoter. HEK293T StAR-luciferase reporter, SF-1/DAX-1 repression relief. AID 652010. hit rate 1.1% among 370,000. inhibition, % at 6.8 µM;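 active = inhibition above the mean over all tested compounds plus 3 SD, cut at about 3.6% in these data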;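 note: 0% = DAX-1 cells with DMSO and 100% = cells lacking DAX-1 with DMSO; higher inhibition means more luminescence from relief of DAX-1 repression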
DAX1 inh-2 – inhibitors of human orphan nuclear receptor DAX1 (NR0B1) | inhibition, % at 6.75 µM | hit rate 0.99% among 340,000 | HEK293 Gal4-DAX1 luciferase reporter, luminescence | P51843 | AID 504766;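 active = inhibition above the mean over all tested compounds plus 3 SD, cut at about 4.2% in these data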;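 note: 0% = DAX1-transfected cells with DMSO and 100% = empty-vector control cells with DMSO; inhibition shows as a rise in luminescence from relieved DAX1 repression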
Target sequence (P51843 207-470 limits assumed): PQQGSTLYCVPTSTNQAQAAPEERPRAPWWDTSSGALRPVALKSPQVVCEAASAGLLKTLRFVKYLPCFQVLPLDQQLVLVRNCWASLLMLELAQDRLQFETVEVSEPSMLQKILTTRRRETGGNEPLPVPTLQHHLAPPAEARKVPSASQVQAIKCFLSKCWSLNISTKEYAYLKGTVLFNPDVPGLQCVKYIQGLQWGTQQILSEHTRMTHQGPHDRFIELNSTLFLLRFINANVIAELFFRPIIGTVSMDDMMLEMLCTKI
ssDAF-12 act – activates DAF-12 receptor from parasite S. stercoralis. HEK293 ssDAF-12/GRIP1 lit1-tk-luc reporter, luminescence; % of 3 µM dafachronic acid response. activation, % at 6.8 µM. hit rate 1% among 370,000;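 active = activation above the mean over all tested compounds plus 3 SD, cut at about 0.9% in these data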;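 note: 0% = DMSO-only wells and 100% = 3 µM delta7-dafachronic acid wells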
hgDAF-12 ag – hgDAF-12 agonism, primary luciferase screen; HEK293 GAL4-hgDAF12 UAS-luciferase reporter, agonist luminescence; normalized to butyrate control; activation, % at 6.8 µM; hit rate 1.8% among 370,000; AID 687014;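 active = activation above a cutoff set at the mean of all screened compounds plus 3 SD, cut at about 10% in these data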;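 note: 0% = DMSO wells and 100% = sodium butyrate wells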
hcDAF12 agonist – H. contortus DAF-12 activation, primary screen. AID 652067. HEK293 hcDAF-12 lit1-tk-luc reporter, luminescence; 0% DMSO, 100% Δ7-dafachronic acid. hit rate 1.4% among 370,000. activation, % at 6.8 µM;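 active = activation above the mean of all tested compounds plus 3 SD, cut at about 5.5% in these data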;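 note: 100% = response to 3 µM Δ7-dafachronic acid high control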
Starred values were filed as active, the others as inactive. Sampled rows, rich in hits. Any-hit rate of the full collection: about 4.1%.

Results for COc1ccc2c(c1OC)C(=O)N(c1ccc(C)cc1)C2 ?
DAX1 inh-1: 3; DAX1 inh-2: 6.2*; ssDAF-12 act: -1; hgDAF-12 ag: 12*; hcDAF12 agonist: 4

How did COc1ccc(-c2nc(=S)c3ccc4ccccc4c3[nH]2)cc1 do in these assays?
DAX1 inh-1: 1; DAX1 inh-2: 0; ssDAF-12 act: 1.0*; hgDAF-12 ag: 1; hcDAF12 agonist: 6.4*

Results for CCOC(=O)c1cnc(SC)nc1N ?
DAX1 inh-1: 0; DAX1 inh-2: 0; ssDAF-12 act: -1; hgDAF-12 ag: 1; hcDAF12 agonist: -1

How did O=C(c1ccco1)n1c(=S)nc2ccccn21 do in these assays?
DAX1 inh-1: 1; DAX1 inh-2: 2; ssDAF-12 act: 0; hgDAF-12 ag: 12*; hcDAF12 agonist: 3

Results for CCC(C)c1ccc(NC(=O)C2CC3CCC2C3)cc1 (stereo not drawn) ?
DAX1 inh-1: 1; DAX1 inh-2: 4.7*; ssDAF-12 act: -1; hgDAF-12 ag: 7; hcDAF12 agonist: 1

How did CS(=O)(=O)c1ccc(Cl)c(NC(=O)Cc2ccccc2F)c1 do in these assays?
DAX1 inh-1: 0; DAX1 inh-2: -1; ssDAF-12 act: -1; hgDAF-12 ag: -2; hcDAF12 agonist: 0

How did COCCCNC(=O)C[C@H]1C[C@@]2(C(=O)OC)C(=C[C@H](COCc3ccccc3)O[C@@H]2C)N(Cc2ccc(Cl)cc2Cl)C1=O do in these assays?
DAX1 inh-1: 0; ssDAF-12 act: -2; hgDAF-12 ag: 0; hcDAF12 agonist: -3

What do the screens show for `Cc1cc(NC(=O)c2ccc(-c3ccccc3[N+](=O)[O-])o2)no1`?
DAX1 inh-1: 1; DAX1 inh-2: 0; ssDAF-12 act: -1; hgDAF-12 ag: 4; hcDAF12 agonist: -1

What do the screens show for `O=C(CC12CC3CC(CC(C3)C1)C2)NC(=S)N1CCCCC1`?
DAX1 inh-1: 0; DAX1 inh-2: 1; ssDAF-12 act: 1.2*; hgDAF-12 ag: 0; hcDAF12 agonist: -1

What do the screens show for `CCOc1ccccc1-n1nnnc1SCc1nc2ccccc2s1`?
DAX1 inh-1: 2; DAX1 inh-2: 1; ssDAF-12 act: 3.6*; hgDAF-12 ag: 6; hcDAF12 agonist: 4

What do the screens show for `O=[N+]([O-])c1ccc(NN=Cc2ccccc2O)nc1`?
DAX1 inh-1: -4; DAX1 inh-2: -3; ssDAF-12 act: -2; hgDAF-12 ag: -1; hcDAF12 agonist: 1

Results for O=C(Nc1cc(-c2ccccc2)[nH]n1)c1ccc(Cl)cc1 ?
DAX1 inh-1: 1; DAX1 inh-2: 3; ssDAF-12 act: 1.7*; hgDAF-12 ag: 10; hcDAF12 agonist: 5

How did COc1cccc(OC)c1NC(=O)OCCN1CCCC12CCC(c1ccccc1)CC2 (stereo not drawn) do in these assays?
ssDAF-12 act: -1; hgDAF-12 ag: -3; hcDAF12 agonist: -1

What do the screens show for `C[C@H](CO)N1C[C@H](C)[C@@H](CN(C)C(=O)Nc2ccc3c(c2)OCCO3)OCc2cn(nn2)CCCC1=O`?
DAX1 inh-1: 1; ssDAF-12 act: -1; hgDAF-12 ag: 4; hcDAF12 agonist: -1

Results for CC1(C)Cc2cccc(OCC(=O)NCCc3ccc(S(N)(=O)=O)cc3)c2O1 ?
DAX1 inh-1: 1; DAX1 inh-2: 0; ssDAF-12 act: -2; hgDAF-12 ag: 3; hcDAF12 agonist: -2

How did CNc1cncc(-c2cccc(OC)c2F)n1 do in these assays?
DAX1 inh-1: 4.2*; ssDAF-12 act: 1; hgDAF-12 ag: 9; hcDAF12 agonist: 3

Results for COc1cccc(Cn2nnc(C(=O)NCCc3ccc(Cl)cc3)c2N)c1 ?
DAX1 inh-1: -1; DAX1 inh-2: 5.5*; ssDAF-12 act: -2; hgDAF-12 ag: 3; hcDAF12 agonist: -1

Results for COc1ccc(C(C#N)N2N=C(C)CC2c2ccccc2)cc1 (stereo not drawn) ?
DAX1 inh-1: 1; DAX1 inh-2: 0; ssDAF-12 act: -1; hgDAF-12 ag: 2; hcDAF12 agonist: 0

What do the screens show for `CCOC(=O)N1CCC(n2c(SCC(=O)NCc3ccccc3)nc3ccccc3c2=O)CC1`?
DAX1 inh-1: -1; DAX1 inh-2: -2; ssDAF-12 act: -2; hgDAF-12 ag: -1; hcDAF12 agonist: -1

What do the screens show for `O=C(Nc1nc2ncccn2c1-c1ccc(F)cc1)c1ccc(F)cc1`?
DAX1 inh-1: -2; ssDAF-12 act: -1; hgDAF-12 ag: 1; hcDAF12 agonist: -2

How did CC(=O)NC(C)C12CC3CC(CC(CC(=O)O)(C3)C1)C2 (stereo not drawn) do in these assays?
DAX1 inh-1: 0; DAX1 inh-2: 4.4*; ssDAF-12 act: -1; hgDAF-12 ag: 1; hcDAF12 agonist: -1

Source: PubChem BioAssay (The Scripps Research Institute Molecular Screening Center)
